Assay outcomes deposited in PubChem by National Center for Advancing Translational Sciences (NCATS).
This is a sample that favours compounds with a hit; in the whole collection about 12% have one here.
BAZ2B inh – qHTS Assay for Inhibitors of BAZ2B; Bromodomain adjacent to zinc finger domain protein 2B (Homo sapiens), Q9UIF8; AlphaScreen BAZ2B-H3K14Ac peptide displacement; Potency, µM (top dose mostly 114 µM), usual class: inhibitors; 360,000 tested, 4.4% active; further: nearly all actives have a fitted effect of over 60% in size
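AlphaScreen displacement: compounds (up to 110uM) incubated 30 min at room temperature with a preformed 50 nM BAZ2B/50 nM biotinylated H3K14Ac peptide complex in PBS pH 7.4 with Tween-20. Donor and acceptor beads at 10 ug/mL final added, 20 min light-protected before reading.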
HP1b chromo inh – HTS for Inhibitors of HP1-beta Chromodomain Interactions with Methylated Histone Tails; AlphaScreen HP1-beta / biotin-H3K9me3 peptide binding; Potency, µM (titrated, usually from 114 µM), usual class: inhibitors; 390,000 tested, 0.56% active; AID 540317, 2011; further: nearly all actives have a fitted effect of over 70% in size
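Compound inhibition of the preformed complex between 50 nM HP1-beta and 50 nM biotinylated H3K9me3 peptide was read by AlphaScreen. Buffer was PBS pH 7.4 with 0.01% Tween-20. Incubations ran 30 min at room temperature, with 10 ug/mL donor/acceptor beads.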
JMJD2A Tudor inh – qHTS Assay for Inhibitors of JMJD2A-Tudor Domain; Lysine-specific demethylase 4A (Homo sapiens), O75164; AlphaScreen JMJD2A-Tudor / H3K4me3 peptide binding; AID 504339, 2011; Potency, µM (highest dose often 114 µM), actives largely listed as inhibitors; 390,000 tested, 4.4% active; further: nearly all actives have a fitted effect of over 50% in size
G9a block – qHTS Assay for Inhibitors of Histone Lysine Methyltransferase G9a; Histone-lysine N-methyltransferase EHMT2 (Homo sapiens), Q96KQ7; G9a H3K9 monomethylation, AlphaScreen, 2 h; Potency, µM (highest dose often 102 µM), usual class: inhibitors; 350,000 tested, 8.8% active; AID 504332, 2011; further: nearly all actives have a fitted effect of over 75% in size
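Chemiluminescent proximity detection of H3K9 monomethylation, read after 10 min bead incubation in the dark. Reaction: 20 nM G9a, 500 nM biotin-H3K9 peptide, 20 uM SAM cofactor, 2 h, room temperature, following 15 min enzyme-compound preincubation.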
PLK1 PBD inh – qHTS for Inhibitors of PLK1-PDB (polo-like kinase 1 - polo-box domain): Primary Screen; 360,000 tested, 2.8% active; AID 720504, 2013; Serine/threonine-protein kinase PLK1 (Homo sapiens), P53350; Plk1 PBD binding of FITC phosphopeptide, fluorescence polarization; Potency, µM, hits mostly inhibitors; further: series mostly up to about 57 µM; nearly all actives have a fitted effect of over 65% in size
Sfp PPTase inh – qHTS Assay for Inhibitors of Bacillus subtilis Sfp phosphopantetheinyl transferase (PPTase); 4'-phosphopantetheinyl transferase ffp (Bacillus subtilis), Q9F4F7; Biochemical Sfp PPTase activity, qHTS; Potency, µM, actives largely listed as inhibitors; 310,000 tested, 3.5% active;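 further: the enzyme is Sfp with the accession as filed and its product quenches rhodamine fluorescence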
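Compounds were incubated with enzyme (final 15 nM) for 15 min at room temperature before substrate addition started the reaction. Fluorescence at 525 nm excitation, 598 nm emission was recorded immediately and after 30 minutes.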
Of the large screens only hits and unclear results are named; the others gave an inactive call. The call rests on the fitted dose curve; in most records, active means well fitted curve in the direction sought with a large enough effect; inconclusive means small, poorly fitted or top-dose-only effect, or another doubt; inactive means no such curve, though single readings can be large; an effect the other way counts as inactive or inconclusive.

C[C@H]1OC(=O)CC[C@@H]2[C@]1(C)CCC1[C@@]2(C)CC[C@@]2(C)C3CC(C)(C)CC[C@]3(CO)CC[C@]12C (stereo partly specified)	none (no result: BAZ2B inh, HP1b chromo inh, JMJD2A Tudor inh, G9a block, PLK1 PBD inh)
Cc1cccc2sc(N(CCCN(C)C)C(=O)COc3ccc(Cl)cc3)nc12	G9a block 50µM, Sfp PPTase inh inconclusive (no result: BAZ2B inh)
COc1ccccc1NC(=S)NNC(=O)c1c(Cl)c(C)nn1C	G9a block 25.1µM
C=CCOc1ccccc1CNc1ccc2[nH]c(=O)[nH]c2c1	BAZ2B inh 56µM, HP1b chromo inh inconclusive, JMJD2A Tudor inh inconclusive, G9a block 28µM
Cc1ccc(S(=O)(=O)N/N=C/c2ccc3nccnc3c2)cc1	G9a block 3.2µM, PLK1 PBD inh inconclusive
C/C(=N\Nc1cccc2cccnc12)c1ccccn1	BAZ2B inh inconclusive, HP1b chromo inh inconclusive, JMJD2A Tudor inh inconclusive, G9a block 14µM
CCc1cccc(NC(=S)N(CCOC)C(C)c2ccco2)c1 (stereo unspecified)	Sfp PPTase inh 56µM
CCOc1ccc(C(=O)c2cn(Cc3ccc(Cl)cc3)c3cc(OC)c(OC)cc3c2=O)cc1	none (no result: PLK1 PBD inh, Sfp PPTase inh)
CC(=O)Nc1ccc(C2=NNC(=Nc3cccc(S(=O)(=O)N(C)C)c3)SC2)cc1	HP1b chromo inh inconclusive, JMJD2A Tudor inh 35µM, G9a block 25µM, PLK1 PBD inh 19µM, Sfp PPTase inh 13µM
CC(=O)Nc1ccccc1OC1=N[S+](=O)([O-])c2ccccc21	none (no result: BAZ2B inh, HP1b chromo inh, G9a block, PLK1 PBD inh, Sfp PPTase inh)
CCOc1ccc(NC(=O)Cn2c(=O)n(CCCCCC(=O)NCc3ccccc3)c(=O)c3sccc32)cc1	none (no result: PLK1 PBD inh, Sfp PPTase inh)
CCOC(=O)N1CCN(C(=O)CSc2ccccc2)CC1	PLK1 PBD inh 15µM
COc1ccc(-n2c(=O)c3c4c(sc3n3c(=S)[nH]nc23)CCC4)cc1	JMJD2A Tudor inh 10µM, G9a block 2.5µM, Sfp PPTase inh inconclusive
Nn1c(-c2ccccc2)cc(-c2ccccc2)cc1=O	none (no result: Sfp PPTase inh)
Cc1cc(/C=C\c2ccc3cc(N(C)C)ccc3[n+]2C)c(C)n1-c1ccccc1	BAZ2B inh 12.6µM, HP1b chromo inh inconclusive, JMJD2A Tudor inh 50.1µM, G9a block 12.6µM, PLK1 PBD inh inconclusive, Sfp PPTase inh inconclusive
Cc1cccc(C(=O)NCCc2nnc(SCC(=O)Nc3cccc(C(=O)O)c3)n2C)c1	none
CC(C)Oc1ccc(CNC(=O)CCCN2C(=O)c3cccnc3Oc3ccc(Cl)cc32)cc1	none (no result: PLK1 PBD inh, Sfp PPTase inh)
C=CCOc1ccccc1CNc1ccc2c(c1)OCCO2	BAZ2B inh 71µM, HP1b chromo inh inconclusive, JMJD2A Tudor inh 50µM, G9a block 8.9µM, PLK1 PBD inh inconclusive
CCn1c2ccc(F)cc2c2nnc(NN)nc21	BAZ2B inh inconclusive, JMJD2A Tudor inh inconclusive, G9a block 50µM, Sfp PPTase inh inconclusive
CC(=O)c1ccc(OC2(C)CCN(Cc3ccc4c(c3)OCCO4)C2)cc1 (stereo unspecified)	none (no result: BAZ2B inh, HP1b chromo inh, JMJD2A Tudor inh, G9a block, Sfp PPTase inh)
CCSc1nc2sc3c(c2c(=O)n1C1CCCCC1)CCN(C)C3	G9a block inconclusive
O=C(NCc1n[nH]c(=S)n1-c1ccc(Cl)c(Cl)c1)c1ccc(S(=O)(=O)N2CCOCC2)cc1	G9a block 8.9µM
CC(C)(C)NC(=O)NC(=O)CSc1ccc(S(=O)(=O)N2CCOCC2)cn1	JMJD2A Tudor inh 79.4µM, G9a block 5.62µM, PLK1 PBD inh inconclusive (no result: Sfp PPTase inh)
CCCCN(C)C/C(O)=C(\C#N)c1nc(-c2ccccc2)cs1	BAZ2B inh inconclusive, JMJD2A Tudor inh inconclusive, G9a block 39.8µM
O=C(O)c1cccc(Nc2cc(Cl)c3nonc3c2[N+](=O)[O-])c1	G9a block 32µM, PLK1 PBD inh 12µM
CCOC(=O)C1=C(C)N=c2s/c(=C\c3ccc(C(=O)O)cc3)c(=O)n2C1c1ccc(F)cc1 (stereo unspecified)	BAZ2B inh inconclusive, JMJD2A Tudor inh inconclusive, G9a block 79µM, PLK1 PBD inh 30µM, Sfp PPTase inh inconclusive
CCn1c(SCC(=O)Nc2ccc(N(C)C)cc2)nnc1C1CC1	G9a block 39.8µM
O=C(Nc1ccc(OC(F)(F)F)cc1)c1ccc(S(=O)(=O)N2CCOCC2)o1	none
CN(C)C(=O)CSc1nnc2sc3ccccc3n12	none
Cc1cc(C)n2nc(C(=O)Nc3nccs3)nc2n1	JMJD2A Tudor inh 11µM
C=CCN1C(=O)[C@@H]2Cc3c([nH]c4ccccc34)C(c3cc(OC)c(OC)c(OC)c3)N2C1=S (stereo partly specified)	G9a block inconclusive
CC(C)CN(C(=O)CSc1nncn1-c1ccccc1)c1c(N)n(CC(C)C)c(=O)[nH]c1=O	none
CN1CCN(C(=O)C2CCCN(S(=O)(=O)c3ccc(Cl)cc3)C2)CC1 (stereo unspecified)	BAZ2B inh 50µM, HP1b chromo inh inconclusive, JMJD2A Tudor inh 0.71µM, G9a block 10µM
COc1ccc(CCNc2nc(C)nc3c2oc2ccccc23)cc1OC	Sfp PPTase inh 28µM
COC(=O)C(=C/C=C/c1ccco1)C(=O)OC	G9a block 45µM
COc1cccc(C=Nc2ccc3c(c2)CCC3)c1O	BAZ2B inh inconclusive, JMJD2A Tudor inh inconclusive, PLK1 PBD inh inconclusive
COC(=O)C1=C[C@@H](C(=O)OC)C2C3=C(C(=O)[C@@]2(C)NC(=O)c2ccccc2)[C@H](C)n2c(=O)n(-c4ccccc4)c(=O)n2[C@@H]3C1 (stereo partly specified)	none (no result: BAZ2B inh, G9a block, PLK1 PBD inh)
COc1ccc(NS(=O)(=O)c2ccc(-c3n[nH]c(=S)n3Cc3ccccc3)cc2)cc1	JMJD2A Tudor inh 25.1µM, G9a block 3.98µM, PLK1 PBD inh inconclusive
COc1ccc(-n2nc([N+](=O)[O-])c(=NCCc3ccc(OC)c(OC)c3)n2O)cc1	BAZ2B inh inconclusive, G9a block inconclusive
Cc1cnc(CNc2ncncc2-c2ccccc2C(F)(F)F)cn1	Sfp PPTase inh 71µM (no result: BAZ2B inh, HP1b chromo inh, JMJD2A Tudor inh, G9a block, PLK1 PBD inh)
C=CCn1c(N)c(C(=O)NCc2ccco2)sc1=S	BAZ2B inh inconclusive, HP1b chromo inh inconclusive
CCCN1CCC(NC(=S)Nc2ccc(OC)c(OC)c2)CC1	G9a block 50µM
O=C(CCCc1nc(-c2ccc(Cl)cc2)no1)NC1CCCCC1	none
COC(=O)N1C(=O)[C@](CC(C)C)(c2ccccc2)N1C(=O)OC	G9a block 79µM, PLK1 PBD inh 13µM
Cn1nc(Cc2n[nH]c(=S)n2C)c2ccccc2c1=O	JMJD2A Tudor inh 4µM (no result: G9a block)
S=C(Nc1ccccc1Cl)N1CCCCC1	none
O=C(c1cc2ccccc2oc1=O)N(Cc1ccc2c(c1)OCO2)Cc1ccco1	JMJD2A Tudor inh inconclusive
Cc1cccc(C(=O)OCC(=O)c2c(C)[nH]c3ccccc23)c1O	none (no result: Sfp PPTase inh)
